# According to PubChem BioAssay (NCI):
# About 83,000 compounds went through this panel and 20% of them were active in at least one assay; those are over-represented in the sample as a whole.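 Note: values are percent growth. 100 is the growth of untreated cells, values between 100 and 0 indicate rising inhibition; between -100 and 0 indicates cell death.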 A number with no mark means an inactive call. Active and inactive are the calls of the source. How the source made its calls: active means growth percent below 10; inactive means the rest.
# Key:
# Test in all cases: NCI-60 one-dose screen, 48 h (100 = growth as untreated, 0 = no growth, -100 = all killed)
# NCI-H23 lung = conditions: 10 µM unless noted
# NCI-H226 lung = conditions: 10 µM unless noted
# NCI-H322M lung = conditions: 10 µM unless noted
# HOP-62 NSCLC = conditions: 10 µM unless noted
# NCI-H460 lung = conditions: 10 µM unless noted
# HOP-92 NSCLC = conditions: 10 µM unless noted
# NCI-H522 lung = conditions: 10 µM unless noted
# A549/ATCC NSCLC = conditions: 10 µM unless noted
# 786-0 renal = conditions: 10 µM unless noted
# COLO 205 colon = conditions: 10 µM unless noted
# DU-145 prostate = conditions: 10 µM unless noted
# K-562 leukemia = conditions: 10 µM unless noted
# MALME-3M melanoma = conditions: 10 µM unless noted
# MDA-MB-231 breast = conditions: 10 µM unless noted
# RXF 393 renal = conditions: 10 µM unless noted
# SF-268 CNS = conditions: 10 µM unless noted
# SF-295 CNS = conditions: 10 µM unless noted
# SF-539 CNS = conditions: 10 µM unless noted
# UACC-257 melanoma = conditions: 10 µM
# M14 melanoma = conditions: 10 µM unless noted
SMILES,growth (NCI-H23 lung),growth (NCI-H226 lung),growth (NCI-H322M lung),growth (HOP-62 NSCLC),growth (NCI-H460 lung),growth (HOP-92 NSCLC),growth (NCI-H522 lung),growth (A549/ATCC NSCLC),growth (786-0 renal),growth (COLO 205 colon),growth (DU-145 prostate),growth (K-562 leukemia),growth (MALME-3M melanoma),growth (MDA-MB-231 breast),growth (RXF 393 renal),growth (SF-268 CNS),growth (SF-295 CNS),growth (SF-539 CNS),growth (UACC-257 melanoma),growth (M14 melanoma)
CC(=O)Nc1ccc(C)c(Nc2cc(-c3ccc(-n4cccn4)cc3)[nH]n2)c1,67%,57.9%,83.8%,51.7%,27.6%,113%,14.3%,60.2%,74.9%,67.1%,81.5%,19%,73.6%,82.8%,52.8%,60.6%,46.1%,41.3%,64.4%,19.2%
Cc1ccc(NC(=O)c2cc(/C=C/C(=O)NO)cc(C(F)(F)F)c2)cc1Nc1nccc(-c2cccnc2)n1,2.29% (active),17.5%,12.8%,-19.1% (active),2.09% (active),-30.6% (active),-73.1% (active),61.2%,-22% (active),-65.2% (active),14.1%,5.9% (active),-19.2% (active),-24.7% (active),-8.53% (active),-3.6% (active),-4.95% (active),-15.2% (active),-38.8% (active),-20.7% (active)
C#C[C@]1(O)CC[C@H]2[C@@H]3CC=C4c5sc(-c6cccc(F)c6)nc5CC[C@]4(C)[C@H]3CC[C@@]21C,84.2%,83.5%,73.8%,91.4%,93.5%,113%,89.2%,83.8%,65.3%,97.9%,99.2%,19%,95.4%,93.2%,20.7%,85.8%,61.9%,67.3%,90%,82%
CN1CCN(c2ccc(C(=O)Nc3cccc(-c4cn(-c5ccc(S(N)(=O)=O)cc5)nn4)c3)cc2C(F)(F)F)CC1,82.2%,96.8%,72%,85.7%,78.8%,56.4%,90.2%,91.5%,52.5%,85.3%,92.5%,9.33% (active),71.4%,63.6%,6.63% (active),82.9%,90.4%,46.2%,95.8%,82.2%
Clc1ccc(-c2nc3ccc(/C(=N\N=C\c4ccccc4)c4ccccc4)cc3[nH]2)cc1,95%,82.4%,92.4%,111%,92.5%,96.3%,76.4%,81%,84.3%,73.1%,92.5%,53.6%,97.6%,95.8%,90.1%,92.5%,80.7%,92.7%,101%,77.4%
O=c1[nH]c(CNc2ccc(NCc3c(-c4ccccc4)no[n+]3[O-])cc2)nc2c1cnn2-c1ccccc1,63.4%,77.1%,80.2%,105%,64.2%,85.4%,60.8%,63.8%,86%,101%,74.6%,49.8%,80%,72.5%,98.4%,73.5%,71.8%,92.6%,60.6%,70.7%
COc1cc(C2=NN(C(C)=O)C(c3ccc(N4CCOCC4)cc3)C2)cc(OC)c1OC (stereo not given),86.8%,96.5%,88.1%,91.8%,103%,92.4%,89.7%,104%,95.5%,106%,107%,114%,94.4%,92%,108%,99%,101%,102%,103%,84.1%
COc1ccc2c(c1)c(-c1nnc(N)nc1-c1cn(C)c3ccccc13)cn2C,92.4%,86.5%,90.4%,89.1%,99.5%,97.9%,85%,95.8%,90.7%,104%,104%,83.5%,85.6%,91.1%,93.2%,101%,99.5%,91.8%,93.8%,85.7%
